TAR Tat displ = TAR RNA-Tat peptide displacers, HIV-1, primary screen, biochemical, FRET, FAM/TAMRA-labeled Tat; z-score (concentration not given with the values); 0.6% of 100,000 active; HIV-1 TAR RNA, Tat peptide displacement FRET; stronger effect = higher value; active means z-score of 3 or more in at least 2 runs
CDC25B CDK2 inh = primary biochemical HTRF screen for blockers of M-phase inducer phosphatase 2 binding to CDK2/cyclin A; z-score (no concentration beside the values); 0.72% of 94,000 active; HTRF CDC25B-CDK2/CyclinA binding, anti-His/anti-Flag; stronger effect = higher value; P30305+P24941; in the data active means z-score above about 3.2
Numbers without * were called inactive; nt = no result shown. A selection: hits, their analogues and other compounds. The true share with any hit is near 0.9%.

SMILES | TAR Tat displ | CDC25B CDK2 inh
COCCNC(=O)c1cnn2c3c(cnc12)CCCCC3 | 1.7 | nt
CNC(=O)CCc1nc2sc3c(c2c(=O)[nH]1)CCCCC3 | 0.79 | nt
COc1cc(C2NC(=O)c3c(sc4c3CCN(C)C4)N2)ccc1O (centres undefined) | -8.1 | -0.03
O=C(CCc1nnc2ccc(N3CCCC3)nn12)Nc1cccnc1 | -0.26 | nt
COc1ccc(C2=NN3C(C2)c2ccccc2OC3c2ccncc2)cc1OC (centres undefined) | -0.61 | -0.92
CN1CCc2c(n(CC(O)CN3C(=O)c4ccccc4S3(=O)=O)c3ccccc23)C1=O (centres undefined) | 0.59 | 19*
Cc1cc2n(n1)CCCN2C(=O)CCC(=O)NCCCOC(C)C | 4.3* | nt
Cc1c(C(=O)O)sc2ncnc(N3CCN(c4ccccc4)CC3)c12 | 29* | nt
NC(=O)C1CCN(C(=O)CCc2nc3sc4c(c3c(=O)[nH]2)CCCCC4)CC1 | 19* | nt
N#CC1=C2SCN(c3ccc(Br)cc3)CN2C(=O)CC1c1cccc(F)c1 (centres undefined) | -3 | 6.6*
Cc1nn(-c2ccccc2)c2c1N(C(=O)CCC(=O)Nc1ccccc1Br)CCS2 | 1.2 | -1.1
CSc1nnc(SCC(=O)N2CCC(C(F)(F)F)CC2)s1 | nt | 0.86
O=S(=O)(c1ccc2nc(N3CCOCC3)ccc2c1)N1CCCCC1 | 2.1 | nt
CCc1nnc(NC(=O)Nc2ccc(OC)cc2)s1 | nt | -2.5
c1ccc2c(-c3nnc(CN4CCCC4)o3)c[nH]c2c1 | 1.3 | -1
O=C(Nc1ccc2oc(-c3c(F)c(F)c(F)c(F)c3F)nc2c1)c1ccc([N+](=O)[O-])cc1 | nt | -0.51
COc1nc2ccc(C)cc2cc1-c1noc(-c2cccnc2)n1 | 3.6* | -13
O=C(O)CCc1nc2ccc(C(=O)O)cc2[nH]1 | 0.63 | 0.54
CS(=O)(=N/C=C(\C#N)C(=O)c1cccs1)c1ccc(OC(=O)c2ccc(Cl)cc2)cc1 (centres undefined) | nt | 0.7
COc1ccc(C2CC(=O)C3=C(C2)Nc2nnnn2C3c2cccnc2)cc1 (centres undefined) | -1.2 | 0.64
O=C(/C=C/c1ccco1)Nc1ccc(C(=O)O)cc1NC(=O)/C=C/c1ccco1 | nt | 17*
CCCCN1CCS(=O)(=O)c2c(Cl)c(N3CCOCC3)nc(Oc3ccc(F)cc3)c21 | 0.06 | 7.8
Cc1sc2ncnc(Nc3ccc4c(c3)OCO4)c2c1C | 0.84 | nt
CCS(=O)(=O)N1CCC(c2nc3c(nnn3Cc3ccccc3F)c(=O)[nH]2)CC1 | 1.5 | -1.1
O=C(O)c1ccccc1Nc1cc(N2CCCC2)c2noc3c2c1C(=O)c1ccccc1-3 | 7.5* | 2.4
SMILES | TAR Tat displ | CDC25B CDK2 inh
Cc1ccc(N=C2NC(=O)/C(=C/c3ccc(O)c(Br)c3)S2)cc1Cl | nt | 8.8*
CCCNC(=O)NC1CCN(c2cc(C)nc3ncnn23)CC1 | 1.1 | -0.68
CC(C)(C)C1CCc2c(sc3nc(CCC(=O)N4CCC(C(N)=O)CC4)[nH]c(=O)c23)C1 (centres undefined) | 0.16 | nt
Cc1c(C(=O)O)sc2ncnc(Nc3cccc(Cl)c3)c12 | 21* | nt
Cc1cc(C)c(S(=O)(=O)Nc2ccc(O)cc2)c(C)c1 | 0.57 | -0.75
Cc1ccc(S(=O)(=O)/N=C2\C=C(n3cnc4ccccc43)C(=O)c3ccccc32)cc1 | nt | 17*
COc1ccccc1-c1noc2ncnc(N3CCN(c4ccccn4)CC3)c12 | 1.2 | nt
C=CCN(c1ccccc1)S(=O)(=O)c1ccc2c(c1)N(C(C)=O)CC(C)O2 (centres undefined) | 1.7 | nt
O=C(CN1C(=O)c2ccccc2S1(=O)=O)Nc1ccc(N2CCCC2)cc1 | 15* | 11*
COc1ccc(-n2ncc3c(N4CCN(c5ccc(F)cc5)CC4)ncnc32)cc1 | nt | -1.7
O=C(NCC1CCCO1)c1ccc(CN2CC(=O)N3CCCC3C2=O)cc1 (centres undefined) | 2.5 | nt
O=C(Nc1cccc([N+](=O)[O-])c1)c1ccc2c(c1)C(=O)N(c1cccc3ccccc13)C2=O | nt | 0.77
CCOCCCN1C(=O)c2cc3sccc3n2CC1(C)C(=O)NC1CCCCC1 (centres undefined) | 1.6 | -1.8
C=CCNc1nc(NCc2ccccc2OC)c2cnn(C)c2n1 | 0.68 | nt
Cc1ccc(C)n1-c1ccc(Cl)c(C(=O)O)c1 | 16* | 0
CC1=C(C#N)c2nc(N)c(C#N)c(C)c2/C1=C/c1ccc(-c2ccc(C(=O)O)c(Cl)c2)o1 | nt | 5.1*
Cc1ccc(-c2n[nH]c(=O)c(Cc3ccccc3)n2)cc1 | 0.51 | nt
CCOCCCNC(=O)NC(C)c1c(-n2cccc2)sc2c1CCCC2 (centres undefined) | -0.23 | -1.5
COc1cc2nc(N3CCN(C(=O)c4ccco4)CC3)nc(N)c2cc1OC | 2.2 | -1.4
COc1cscc1C(=O)Nc1cc(C(F)(F)F)cc(C(F)(F)F)c1 | nt | -0.73
Cc1ccc(Cc2nnc(-c3ccc(N)cc3Cl)o2)cc1 | -0.34 | nt
CCc1ccc(Cn2c(CN)nc3cccnc32)cc1 | -0.24 | 0.7
Cn1c(C(=O)N2CCN(C(=O)c3ccco3)CC2)cc2c(=O)n(C)c3ccccc3c21 | 1.1 | -1.7
COc1ccc(C2CC(=O)N3CN(Cc4ccco4)CSC3=C2C#N)cc1 (centres undefined) | 1.8 | 3.2*
CCC(=O)N1c2ccc(S(=O)(=O)N3CCCCC3)cc2CC1C(=O)N1CCCC1 (centres undefined) | 1.6 | nt
SMILES | TAR Tat displ | CDC25B CDK2 inh
CCC(C)NS(=O)(=O)c1cc(Br)cnc1N (centres undefined) | 2.2 | -0.3
CCOc1ccc(Nc2nc(-c3ccccn3)cs2)cc1 | nt | 19*
COc1ccc(-c2cc(-c3cccnc3)c(C#N)c(N)n2)cc1 | 3.2* | -0.24
O=C(Nc1cccc2nsnc12)C1CCN(S(=O)(=O)N2CCCC2)CC1 | -0.8 | nt
COCCN1CCn2c(nc3cc(Cl)ccc32)C1 | 0.82 | 0.96
COc1ccccc1-n1cnc2cc(NCc3ccncc3)ccc21 | 0.48 | 13*
O=C(OC[C@H]1O[C@H](OC(=O)c2cc(O)c(O)c(OC(=O)c3cc(O)c(O)c(O)c3)c2)[C@H](OC(=O)c2cc(O)c(O)c(OC(=O)c3cc(O)c(O)c(O)c3)c2)[C@@H](OC(=O)c2cc(O)c(O)c(OC(=O)c3cc(O)c(O)c(O)c3)c2)[C@@H]1OC(=O)c1cc(O)c(O)c(OC(=O)c2cc(O)c(O)c(O)c2)c1)c1cc(O)c(O)c(OC(=O)c2cc(O)c(O)c(O)c2)c1 | 26* | nt
COc1ccc(OC)c(C2Nc3cc(C)c(C)cc3NC3=C2C(=O)CC(C)(C)C3)c1 (centres undefined) | 2 | -2.1
N#CC1=C2SCN(c3cccc(Cl)c3)CN2C(=O)CC1c1ccc(F)cc1 (centres undefined) | -0.98 | 7.4*
Cc1oc(-c2ccccc2)nc1CN1N=NC2C(=O)N(c3ccc(C(C)C)cc3)C(=O)C21 (centres undefined) | 0.69 | nt
Cc1nn(-c2ccc(N3CCOCC3)nn2)c(C)c1CCC(=O)NC1CCCCC1 | -0.36 | nt
CCN(CC)c1ccc(NS(=O)(=O)c2cc3[nH]c(=O)c(=O)[nH]c3cc2C)c(C)c1 | 14* | nt
O=S1(=O)CC=C(Cl)C1 | nt | -0.34
COc1cc(OC)cc(C(=O)Nc2nc3c(s2)CCc2ccc(OC)cc2-3)c1 | 1.1 | -0.88
COc1cc(CNc2ccc3[nH]c(=O)[nH]c3c2)cc(Br)c1OCc1cccs1 | nt | 8.9*
C=CCc1cc(/C=c2\sc3nc4ccccc4n3c2=O)cc(OC)c1OCC(=O)O | nt | -0.1
CS(=O)(=O)N1CCc2cc(C(=O)NC3CCCCC3)ccc21 | -0.01 | -0.46
Cc1ncc(CO)c2c1Oc1nc(-c3ccc(F)cc3)[nH]c(=O)c1C2 | 0.72 | -1.7
Oc1ccc(Cl)cc1Cc1cc(Cl)ccc1O | 0.6 | nt
